Rows were chosen to be rich in hits. Some 4.2% of all compounds tested hit in one or more screens of this group.
Mtb FBA inh = Mtb FBA enzyme inhibitors, primary screen, biochemical, fluorescence, strain H37Rv | Fructose-bisphosphate aldolase (Mycobacterium tuberculosis (strain ATCC 25618 / H37Rv)), … | purified M. tuberculosis FBA, fluorescence read-out | inhibition, % at 1 µM | actives 2.3% (n = 360,000) | AID 588726, 2011; in the data active = inhibition above about 27%;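 also: 0% = vehicle and 100% = reference inhibitor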
Target sequence (P9WQA3 whole entry, looked up): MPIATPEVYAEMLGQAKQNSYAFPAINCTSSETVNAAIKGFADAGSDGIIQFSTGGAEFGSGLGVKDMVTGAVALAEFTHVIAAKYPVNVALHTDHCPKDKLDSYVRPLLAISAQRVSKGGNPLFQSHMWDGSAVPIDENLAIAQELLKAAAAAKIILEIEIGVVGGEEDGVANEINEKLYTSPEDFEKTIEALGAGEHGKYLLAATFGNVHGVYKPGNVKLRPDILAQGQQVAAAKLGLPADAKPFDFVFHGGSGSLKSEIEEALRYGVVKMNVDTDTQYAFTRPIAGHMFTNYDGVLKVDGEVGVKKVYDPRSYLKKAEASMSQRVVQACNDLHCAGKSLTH
CCHFV vOTU inh = CCHFV vOTU protease inhibitors, primary screen, biochemical, Pep-AMC substrate, fluorescence. Crimean-Congo hemorrhagic fever virus L polyprotein viral ovarian tumor (vOTU) protease …. inhibition, % at 11.5 µM. actives 0.55% (n = 370,000); also: 0% = vehicle wells with enzyme and 100% = no enzyme wells
GDH-TPI inh = GDH-TPI coupling enzyme inhibitors, primary screen, artefact control for M. tuberculosis FBA inhibitor project, biochemical, absorbance, full deck; GDH-TPI coupled enzyme counterscreen, NADH absorbance; inhibition, % at 4.8 µM; actives 1.2% (n = 360,000); AID 588335, 2011;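 also: 0% = DMSO wells and 100% = wells lacking the enzyme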
RecA splice inh = Mtb RecA intein splicing inhibitors, primary screen, biochemical, fluorescence, HTS. AID 2221, 2009. inhibition, % (no concentration beside the values). cell-free RecA intein splicing. actives 0.75% (n = 290,000). Protein RecA (Mycobacterium tuberculosis (strain ATCC 25618 / H37Rv)), P9WHJ3; in the data active = inhibition above about 30%;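 also: 0% = vehicle wells and 100% = reference inhibitor control wells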
* marks the source's active call; other numbers are inactive results; . = no result shown; + = active, no number. Rule as the data show it, unless noted: active = inhibition above about 30%; inactive = the rest.

SMILES	Mtb FBA inh	CCHFV vOTU inh	GDH-TPI inh	RecA splice inh
O=C(Cc1ccc([N+](=O)[O-])cc1)c1c(O)cc(O)cc1O	-1	-3	35*	2
NC(=O)c1cccc(-c2cccc3nccn23)c1	2	6	2	.
COc1ccc(N2C(=O)c3ccccc3NC2c2ccc(OC)c(Cn3nnc4ccccc43)c2)cc1 (centres undefined)	13	-12	2	-3
O=Cc1ccnc(-c2ccc(OC(=O)c3ccco3)cc2)n1	3	-14	-6	36*
O=C1C(O)CCN1Cc1ccccc1 (centres undefined)	4	3	-7	.
O=C(c1ccc(N2CCN(C(=O)c3ccccc3)CC2)cc1)c1cccc(F)c1	-2	5	38*	3
COc1ccccc1N(C)S(=O)(=O)c1ccc(C(=O)Nc2cc(F)ccc2C)cc1	1	5	-1	.
CC(C)CC(=O)Nc1ccc2oc(-c3cccnc3)nc2c1	129*	-65	-2	-5
CCOc1ccc(C(=O)OCC(=O)N2CC(C)OC(C)C2)cc1OCC (centres undefined)	2	-5	16	.
O=C(Nc1ccccc1OC(F)F)c1cccc(S(=O)(=O)N2CCCC2)c1	1	-12	11	1
N#Cc1c(N2C(=O)c3ccc(C(=O)O)cc3C2=O)sc2c1CCCC2	-1	-3	2	1
CCCCN1CC(=O)N2[C@H](C[C@@]3(C)c4ccccc4N(S(=O)(=O)c4ccccc4)[C@@H]23)C1=O	.	-3	.	.
COc1ccc(-c2cc3ccc(OCC(=O)NCC4CCC(C(=O)O)CC4)cc3oc2=O)cc1 (centres undefined)	178*	-195	42*	-80
COc1ccc(Cc2nnc(SCC(=O)Nc3ccc(N4CCOCC4)cc3)o2)cc1	4	0	15	-3
COCCN(CC(=O)Nc1cccc(C)c1C)C(=O)c1oc2ccccc2c1C	-1	6	4	.
CC(C)Oc1ccccc1C1(c2ccccc2)NC(=O)NC1=O (centres undefined)	0	-13	9	2
CCCn1c(N/N=C\C=C\c2ccccc2)nc2c1c(=O)[nH]c(=O)n2C	-4	17	31*	-3
CC(=O)Nc1ccc(Nc2nc(C)nc3c2oc2ccccc23)cc1	-1	11	22	3
COc1cc(C(=O)N/N=C/c2coc3ccc(Cl)cc3c2=O)ccc1O	0	-3	6	23
CCOc1cccc(C(=O)Nc2nnc(-c3ccco3)s2)c1	12	6	37*	.
COc1cccc(-c2cnc(C(O)c3ccc(Cl)cc3)[nH]2)c1 (centres undefined)	1	-9	0	.
CCOC(=O)C1CCCN(C(=O)c2ccc3nc(-c4ccc(OC)c(OC)c4)c(-c4ccc(OC)c(OC)c4)nc3c2)C1 (centres undefined)	-2	0	5	-7
Cc1cc(=O)oc(C)c1C(=O)NCCC(C)C	0	-8	32*	0
CC(=O)Nc1ccc2c(CN3C(=O)NC(C)(c4ccc(C)cc4)C3=O)cc(=O)oc2c1 (centres undefined)	132*	-102	7	-4
CCCCn1c(N)c(N(CC(C)C)C(=O)C2CCN(S(=O)(=O)c3ccc(OCC)cc3)CC2)c(=O)[nH]c1=O	4	21	9	-2
SMILES	Mtb FBA inh	CCHFV vOTU inh	GDH-TPI inh	RecA splice inh
Cc1cc(OCC(=O)N2CCC(C(=O)O)(c3ccccc3)CC2)c2c(C)cc(=O)oc2c1	10	-12	2	.
CN(C)/C=C/C(=O)c1ccc(N2CCN(c3ncc(C(F)(F)F)cc3Cl)CC2)cc1	2	-14	40*	6
Cc1c(C(=O)O)cccc1-n1c(C)cc(/C=N/Nc2ccc([N+](=O)[O-])cn2)c1C	-10	10	2	3
CCN1CCN(c2oc(COc3ccc(Cl)cc3)nc2C#N)CC1	3	3	-3	17
Cc1ccc(-c2cc(C(=O)NN=Cc3cccc(OCc4ccccc4)c3)[nH]n2)cc1C	.	7	.	.
Cc1cccc(C)c1OCC(O)CNC(C)C (centres undefined)	0	10	2	-1
CCOC(=O)c1cc(-c2ccccc2)sc1NC(=O)c1ccc(OC)cc1	.	.	.	-1
Oc1ccc(O)c(C=NNC(=S)NC2CC3CC2C2C=CCC32)c1 (centres undefined)	2	19	31*	.
Cn1c(O)c(/C=N/N2CCOCC2)c(=O)n(-c2ccccc2)c1=S	0	-7	35*	-1
O=[N+]([O-])c1cccc2c([As](=O)(O)O)cccc12	2	10	20	35*
CCCCOCCCNC(=O)C[C@H]1C[C@@]2(C(=O)OC)C(=C[C@H](C(C)C)O[C@@H]2C2CC2)N(CCc2ccc(OC)c(OC)c2)C1=O	.	13	.	.
COc1cc2c(cc1OC)-c1cc(OCc3cccnc3)nc(=O)n1CC2	+	-287	40*	.
O=c1[nH]cccc1-c1nc2ccccc2n1Cc1cccc(Cl)c1	135*	-83	3	-1
C=C(Cl)COc1ccc2c(CCC)cc(=O)oc2c1	16	2	9	3
CC1(C(=O)NS(=O)(=O)c2cccc(C#N)c2)CCN1C(=O)c1ccc(C2CCCCC2)cc1 (centres undefined)	3	-3	2	.
CN(C)CCOc1ccc(/C(=C(/CCCl)c2ccccc2)c2ccccc2)cc1	5	16	1	33*
COc1cc(OC)cc(-c2c(C#Cc3ccsc3)c3cc(-c4ccc5c(c4)OCO5)ccc3n2C)c1	11	1	39*	.
C=CCNc1nc(N)c(C(=C(C#N)C#N)c2ccc(Br)cc2)s1	126*	-45	14	-9
CC(C)CCN(C(=O)c1cc(=O)[nH]c2ccccc12)c1c(N)n(Cc2ccccc2)c(=O)[nH]c1=O	-1	21	8	.
CC(C)CC(=O)Nc1nc(-c2ccc(S(=O)(=O)N3CCOCC3)cc2)cs1	31*	10	-1	-2
COc1cc2cc(C(=O)N3CCN(Cc4ccc5c(c4)OCO5)CC3)c(=O)oc2cc1OC	+	-289	17	-101
COc1ccc(C=O)cc1CSc1ccccn1	-2	-14	-6	-1
CCN(CC)c1ccc(/C=N/N2CCN(c3ccccc3OC)CC2)cc1	1	12	37*	0
Cc1ccccc1C(=O)Nc1nnc(SCC(=O)NCc2ccco2)s1	3	15	11	-1
O=C(CCl)Nc1cccc(-c2cnc3ccccc3n2)c1	4	11	11	46*
SMILES	Mtb FBA inh	CCHFV vOTU inh	GDH-TPI inh	RecA splice inh
CCOC(=O)N1CCN(CC(=O)Nc2c(C(=O)OC)[nH]c3ccc(Cl)cc23)CC1	17	1	5	3
CC(C)CN1C(=O)N2Cc3ccccc3C2CS1(=O)=O (centres undefined)	.	-4	.	.
C/C(=C\C=C\c1ccccc1)C(=O)c1c(C)cc(C)[nH]c1=O	-2	16	47*	-4
COc1ccccc1NC(=O)CSc1nc(=O)n(Cc2ccncc2)c2c1CCCC2	-2	26	6	-3
O=C(/C=C/c1ccco1)NC(=S)Nc1ccccc1N1CCOCC1	-2	9	46*	1
COC(=O)c1ccc(CNC(=O)c2ccc(OC)c(S(=O)(=O)NC3CCCC3)c2)cc1	0	13	0	.
Cc1c(C(=O)Nc2ccc(S(=O)(=O)N3CCOCC3)cc2)cccc1[N+](=O)[O-]	+	6	6	2
NS(=O)(=O)c1ccc(Sc2nc3ccccc3s2)c([N+](=O)[O-])c1	3	8	5	24
